Hit rate of the full screen: of about 2,400 compounds, about 95 (4%) were called active. Not shown: some 3% with an inconclusive outcome.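 The calls were made as follows: active = compounds lowering signal whose fitted AC50 is at most ten times the top tested dose; inconclusive = flat fit with moderate inhibition, or poor curve fit; inactive = the rest.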 Not all results are given here. Potency and affinity values are given separately.
Experiment: GFP reporter loss versus dox-driven RFP – NIH3T3 R4 cells, cherry-pick, set 3, dose response (AID 493083)
Details: NIH3T3 R4 HSF-1 GFP reporter, heat shock, 48 h; series mostly up to 19.5 µM

outcome, inactive:
NS(=O)(=O)c1ccc(CCNC(=O)c2ccc(C#CC3(O)CCCCC3)cc2)cc1
COc1cccc(/C=N/NC(=O)c2cnccn2)c1
CC1CCN(CC(=O)c2cccs2)CC1
N/C(=N\OC(=O)Cc1ccccc1[N+](=O)[O-])c1cccnc1
Cc1ccc(S(=O)(=O)c2ccc(Oc3ccccc3)cc2)cc1
COc1cc(NS(=O)(=O)c2ccc(C)cc2)c2ncccc2c1
O=C(Cc1ccc(O)cc1)NC1CCCCCC1
Fc1ccc(-c2nc3c(-c4ccc(Cl)cc4)cnn3cc2CCN2CCOCC2)cc1
COc1ccc(-n2cc([N+](=O)[O-])c(=O)c3ccc(Cl)cc32)cc1
O=[N+]([O-])c1ccc(O)c(C=Nc2ccc3oc(Cc4ccc(Cl)cc4)nc3c2)c1
CC(=O)c1ccc(OCC(O)CN2CCN(Cc3ccc4c(c3)OCO4)CC2)cc1 (stereo unspecified)
COc1ccc(C(=O)NC(=S)NNC(=O)c2ccco2)cc1
CNC(=S)N(CCc1c(C)[nH]c2ccc(C)cc12)Cc1cc(OC)c(OC)c(OC)c1
CC1CCC2(CC1)N=C(N)Nc1nc3ccccc3n12 (stereo unspecified)
COc1ccc(C(=O)NNC(=O)c2ccccn2)cc1
COc1ccc(OC)c(-c2cc(C(=O)N/N=C/c3cc(OC)c(OC)cc3OC)c3ccccc3n2)c1
CC(C)Nc1nnc(Sc2ccc(Cl)cc2[N+](=O)[O-])s1
Cc1ccc2nc(CSc3nc(C)ccc3C#N)[nH]c2c1
CC(/C=C/c1ccc2c(c1)OCO2)=N/NC(=O)c1ccncc1
COCCN(C(=S)Nc1c(C)cccc1C)C(C)c1cccnc1 (stereo unspecified)
COCCCn1c(-c2ccco2)nc2ccccc2c1=O
N#Cc1c(N)n(-c2ccccc2N)c2nc3ccccc3nc12
COc1ccccc1C(=O)NCC(=O)N/N=C/c1ccc2c(c1)OCO2
NS(=O)(=O)c1ccc(NC2=CC(=O)C(=O)c3ccccc32)cc1
CN(Cc1nc(-c2ccccc2)no1)C(=O)c1ccc2c(c1)OCO2
COc1cccc(-c2c(NC(C)=O)n(C)c3ccccc3c2=O)c1
COc1ccc(NC(=O)c2cc(CN3C(=O)c4ccccc4C3=O)ccc2OC)cn1
COc1ccc(/C=N/NC(=O)c2cc(-c3cccn3C)n[nH]2)cc1OC
C=CCn1c(CCCNC(=O)C(C)(C)C)nc2ccccc21
Cc1ccc(NC(=S)NC2CC3CCC(C2)N3Cc2ccco2)cc1C (stereo unspecified)
COc1ccc(N2CCN(C(=O)c3ccc(NS(=O)(=O)c4ccccc4)cc3)CC2)cc1

From PubChem BioAssay AID493083 (Broad Institute, 2011)
